# Assay outcomes as filed in PubChem.
# Sampled rows, rich in hits. Any-hit rate of the full collection: about 5.7%.
# DAX1 inh-1: inhibitors of human orphan nuclear receptor DAX1 (NR0B1); inhibition, % at 6.75 µM; actives 0.99% (n = 340,000); HEK293 Gal4-DAX1 luciferase reporter, luminescence;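 active means inhibition above the mean over all tested compounds plus 3 SD, cut at about 4.2% in these data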;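 further: 0% = DAX1-transfected cells with DMSO and 100% = empty-vector control cells with DMSO; inhibition shows as a rise in luminescence from relieved DAX1 repression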
# DAX1 inh-2: DAX1 (NR0B1) inhibition, primary screen; inhibition, % at 6.8 µM; AID 652010; actives 1.1% (n = 370,000); HEK293T StAR-luciferase reporter, SF-1/DAX-1 repression relief;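 active means inhibition above the mean over all tested compounds plus 3 SD, cut at about 3.6% in these data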;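 further: 0% = DAX-1 cells with DMSO and 100% = cells lacking DAX-1 with DMSO; higher inhibition means more luminescence from relief of DAX-1 repression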
# hgDAF12 agonist: agonists of H. glycines DAF-12 nuclear receptor. actives 1.8% (n = 370,000). AID 687014. activation, % at 6.8 µM. HEK293 GAL4-hgDAF12 UAS-luciferase reporter, agonist luminescence; normalized to butyrate control;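 active means activation above a cutoff set at the mean of all screened compounds plus 3 SD, cut at about 10% in these data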;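 further: 0% = DMSO wells and 100% = sodium butyrate wells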
# hcDAF12 agonist: activates DAF-12 receptor from parasite H. contortus. activation, % at 6.8 µM. actives 1.4% (n = 370,000). HEK293 hcDAF-12 lit1-tk-luc reporter, luminescence; 0% DMSO, 100% Δ7-dafachronic acid. AID 652067;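 active means activation above the mean of all tested compounds plus 3 SD, cut at about 5.5% in these data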;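 further: 100% = response to 3 µM Δ7-dafachronic acid high control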
# AHR activator: activates the human aryl hydrocarbon receptor; P35869; actives 2.5% (n = 320,000); AHR-responsive luciferase reporter cells, luminescence; activation, % at 5 µM; in the data active means activation above about 47%;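 further: 0% = vehicle wells and 100% = reference agonist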
# ssDAF-12 act: activates DAF-12 receptor from parasite S. stercoralis. actives 1% (n = 370,000). activation, % at 6.8 µM. AID 652126. HEK293 ssDAF-12/GRIP1 lit1-tk-luc reporter, luminescence; % of 3 µM dafachronic acid response;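 active means activation above the mean over all tested compounds plus 3 SD, cut at about 0.9% in these data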;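 further: 0% = DMSO-only wells and 100% = 3 µM delta7-dafachronic acid wells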
# AHR act cf: confirmation of human aryl hydrocarbon receptor activators. actives 87% (n = 2,300). activation, % at 9 µM. human cells, AHR-responsive luciferase reporter, luminescence. shares compounds with AHR activator; in the data active means activation above about 49%;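 further: HepG2 hepatoma cells carrying a DRE-driven firefly luciferase reporter; 0% = vehicle wells and 100% = reference agonist wells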
# PXR act counter: counter-screen for AHR activators: human PXR activators; shares compounds with AHR activator; cell-based PXR reporter, luciferase luminescence; activation, % at 11.6 µM; actives 88% (n = 2,300); AID 434939; in the data active means activation above about 11%;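 further: human hepatoma DPX-2 cells expressing full-length human PXR; 0% = DMSO and 100% = reference agonist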
# Target sequence (O75469 whole entry, looked up): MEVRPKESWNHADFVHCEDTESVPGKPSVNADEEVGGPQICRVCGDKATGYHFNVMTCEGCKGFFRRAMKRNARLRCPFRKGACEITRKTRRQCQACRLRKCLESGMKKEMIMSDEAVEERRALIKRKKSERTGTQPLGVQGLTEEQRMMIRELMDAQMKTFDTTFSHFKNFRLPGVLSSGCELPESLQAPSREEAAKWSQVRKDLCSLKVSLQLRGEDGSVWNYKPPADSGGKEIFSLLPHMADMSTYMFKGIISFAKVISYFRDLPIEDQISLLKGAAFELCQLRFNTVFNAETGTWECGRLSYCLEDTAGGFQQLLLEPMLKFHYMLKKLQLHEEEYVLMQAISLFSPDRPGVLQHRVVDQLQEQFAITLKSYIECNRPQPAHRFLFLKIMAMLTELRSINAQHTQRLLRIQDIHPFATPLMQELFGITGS
# Active calls of the source: *; . = no result given.
SMILES,DAX1 inh-1,DAX1 inh-2,hgDAF12 agonist,hcDAF12 agonist,AHR activator,ssDAF-12 act,AHR act cf,PXR act counter
O=C(O)c1cccc([N+](=O)[O-])c1C(=O)Nc1cccc2ccccc12,0,0,0,5,84*,0,32,1
CC1CC(C)CN(CC(=O)Nc2ccc3c(c2)OCCO3)C1 (centres undefined),0,1,5,1,2,-1,.,.
O=C(/C=C/Nc1ccccc1O)c1ccco1,3,0,4,0,4,0,.,.
CCOCC(=O)Nc1cccc(-c2nc3cccnc3s2)c1C,1,2,9,0,88*,0,107*,.
CC(=O)C1=C(O)C(=O)N(c2nccs2)C1c1ccc(Br)cc1 (centres undefined),1,1,2,2,171*,0,43,9
Cn1ncc(Cl)c1C(=O)Nc1cccc(Cl)c1,1,-1,3,-1,84*,-1,106*,23*
C=CCc1c(C)nc(SC)nc1Nc1ccc(C(C)=O)cc1,-1,-1,0,-1,83*,-1,73*,120*
CCn1c(SCC(=O)NCC2CCCO2)nc2c([nH]c3ccccc32)c1=O (centres undefined),0,2,0,5,80*,0,88*,80*
CC(=O)c1c(N2CCOCC2)[nH]c(-c2ccccc2)nc1=S,0,0,3,5,136*,-1,122*,75*
Cc1cc(/C=C2\NC(=S)NC2=O)c(C)n1-c1cccnc1,3,0,0,0,100*,-2,59*,33*
CN(C)C(=O)COc1ccc(S(=O)(=O)c2ccc(OCC(=O)N(C)C)cc2)cc1,0,0,-2,-1,102*,-1,6,9
COc1ccc(C(=O)N2CCN(CCc3ccccn3)CC2)cc1,0,0,-3,2,0,-1,.,.
O=C(NC1=NCCS1)c1ccc(OCC2CCCO2)cc1 (centres undefined),1,3,7,4,15,0,.,.
c1ccc2c(c1)oc1c(NCCCN3CCOCC3)ncnc12,0,0,0,0,6,-1,.,.
N#Cc1c(-c2ccccc2)cc(-c2ccccc2)[nH]c1=O,0,0,-3,-1,2,-1,.,.
N#Cc1ccc(-c2nc3c4ccccc4ccn3c2CC2CCCCC2)cc1,.,-1,6,2,.,0,.,.
O=S(=O)(c1ccc(Cl)cc1)N1CCN(Cc2ccc(O)c3ncccc23)CC1,0,-2,-7,-2,0,-3,.,.
Cc1ccc2nc(-c3ccc(CN4CCC(c5nc6ccccc6[nH]5)CC4)cc3)c(-c3ccccc3)nc2c1,.,-4,-4,-4,.,-2,.,.
CON/C=C(\C=Nc1ccc(C(F)(F)F)cc1)c1ncc(C(F)(F)F)cc1Cl,2,-1,1,0,108*,-2,103*,31*
CS(=O)(=O)Nc1cccc(-c2cnc3ccccc3n2)c1,4.3*,1,9,6,88*,0,120*,8
NS(=O)(=O)c1ccc(NC2=CC(=O)C(=O)c3ccccc32)cc1,0,-1,-4,2,114*,-1,20,5
COc1ccc(NC(=O)O/N=C/c2ccccc2Cl)cc1,1,0,1,0,2,-1,.,.
O=[N+]([O-])c1cc(/C=N\Nc2nc(-c3ccccc3)cs2)ccc1O,-1,0,2,2,119*,0,39,4
c1ccc2c(c1)oc1c(NCCCn3ccnc3)ncnc12,0,0,2,-2,106*,-1,110*,22*
COc1cc(NC(=S)Nc2ncccc2C)cc(OC)c1OC,1,1,5,2,106*,-2,93*,67*
Cc1ccc(-c2cc(C(=O)Nc3ccncc3)c3ccccc3n2)cc1,0,0,2,0,12,-1,.,.
O=[N+]([O-])c1cccc(NC(=S)Nc2nc(-c3ccccc3Cl)cs2)c1,-1,1,-1,2,87*,-1,56*,23*
